Screening results deposited in PubChem by several laboratories.
In the library only some 7.2% were active in any assay of this set; here they are far more common.
Efflux pump inh: antifungal efflux pump inhibition, Nile Red retention; S. cerevisiae Candida pump triplex; 0.44% of 330,000 active; inhibition, % at 10 µM;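 active = plate passing quality check with inhibition over a set limit, or well fluorescence over plate mean plus 4 SD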;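 also: Nile Red retained in pooled yeast measured as flow cytometry median fluorescence; higher means more Nile Red kept so more efflux inhibition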
Mot1-301 SUMO: blocks SUMOylation pathway, rescuing yeast Mot1-301 growth; 1% of 320,000 active; S. cerevisiae Mot1-301 growth rescue, ATP luminescence, 38.5C; percent above DMSO median, 100 means doubled; AID 2716; growth rescue, % at 18.8 µM;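 active = every valid replicate shows activation above 250% relative to neutral control wells; inactive = the rest, any valid replicate at or below 250%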
Bfl-1 A1 inh: inhibitors of the anti-apoptotic protein A1, read as caspase activation. MEF A1-2A-BIM cells, Caspase-Glo 3/7 luminescence, 3 h; percent of clofoctol response, vehicle zero. caspase activation, % (no concentration beside the values). AID 2462. 0.066% of 330,000 active;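 active = over half of replicate activation scores above 10%, or exactly half above 10 with the replicate mean above 10; inconclusive = replicate mean below 10 yet half the replicates above 10; inactive = over half of replicates below 10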
VLA-4 inh: inhibition in a human VLA-4 binding assay; P13612; VLA-4 expressing cells, ligand binding flow cytometry; inhibition, % (about 7 µM as worked out from the volumes in the protocol); 0.2% of 330,000 active; in the data active = inhibition above about 50%
Target sequence (P13612 whole entry, looked up): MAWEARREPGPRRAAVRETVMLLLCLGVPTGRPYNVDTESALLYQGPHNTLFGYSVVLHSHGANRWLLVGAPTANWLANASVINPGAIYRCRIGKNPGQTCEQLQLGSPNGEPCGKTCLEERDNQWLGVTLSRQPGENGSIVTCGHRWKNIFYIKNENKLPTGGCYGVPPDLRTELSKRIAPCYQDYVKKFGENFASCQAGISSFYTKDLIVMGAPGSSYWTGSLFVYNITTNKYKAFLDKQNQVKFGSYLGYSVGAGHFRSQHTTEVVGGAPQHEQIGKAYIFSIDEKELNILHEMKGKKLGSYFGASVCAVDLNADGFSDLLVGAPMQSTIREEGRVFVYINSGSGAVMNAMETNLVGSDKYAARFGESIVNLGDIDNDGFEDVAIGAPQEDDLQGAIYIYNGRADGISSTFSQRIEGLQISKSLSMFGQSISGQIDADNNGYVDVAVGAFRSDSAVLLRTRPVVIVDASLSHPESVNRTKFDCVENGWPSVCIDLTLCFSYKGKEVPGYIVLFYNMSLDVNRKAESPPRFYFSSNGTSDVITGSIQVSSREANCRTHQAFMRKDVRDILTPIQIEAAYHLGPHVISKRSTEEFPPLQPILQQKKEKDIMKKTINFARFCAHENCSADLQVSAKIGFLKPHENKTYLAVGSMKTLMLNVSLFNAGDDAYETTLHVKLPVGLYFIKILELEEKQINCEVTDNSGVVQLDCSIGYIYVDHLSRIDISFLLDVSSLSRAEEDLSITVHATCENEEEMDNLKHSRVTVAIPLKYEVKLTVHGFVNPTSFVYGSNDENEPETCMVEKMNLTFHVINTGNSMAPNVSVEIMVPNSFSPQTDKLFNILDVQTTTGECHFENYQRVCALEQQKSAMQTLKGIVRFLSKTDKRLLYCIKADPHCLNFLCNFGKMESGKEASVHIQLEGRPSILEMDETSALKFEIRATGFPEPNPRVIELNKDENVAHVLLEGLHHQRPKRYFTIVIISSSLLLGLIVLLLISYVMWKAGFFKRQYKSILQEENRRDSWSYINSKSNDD
AHR act: human AHR activation; P35869; AHR-responsive luciferase reporter cells, luminescence; activation, % at 5 µM; 2.5% of 320,000 active; AID 2796; in the data active = activation above about 47%
ALR H2O2 inh: blocks human ALR sulfhydryl oxidase activity; P55789; purified ALR, DTT oxidation, H2O2 HRP-luminol luminescence; inhibition, % (concentration not given with the values); 3.8% of 290,000 active;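 active = mean replicate inhibition above about 79%, with every replicate also reaching it, limit read from the data; inconclusive = only one of the two criteria met; inactive = mean below limit and not every replicate reaching it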
Hits are given with their value; - = inactive; ? = inconclusive; . = not tested or not shown.

SMILES	Efflux pump inh	Mot1-301 SUMO	Bfl-1 A1 inh	VLA-4 inh	AHR act	ALR H2O2 inh
COc1cc(-c2nc3ccccc3nc2-c2ccc(O)c(OC)c2)ccc1O	-	-	-	-	-	99
COCCNC(=O)COC(=O)c1cc(-c2ccc(OC)cc2)nc2ccccc12	-	-	-	-	-	-
COc1ccc(N2CCN(c3nc(Cl)nc(Nc4ccc(F)cc4)n3)CC2)cc1	-	-	-	-	-	.
O=C(CC1NCCc2ccccc21)Nc1ccc(Cl)cc1 (centres undefined)	-	-	-	-	75	-
CC(C)n1c(O)c(/C=C2\C=NN=C2c2ccccc2)sc1=S	-	-	-	-	63.6	.
CS(=O)(=O)N1CCN(c2ccccc2NC(=O)c2ccc(Cl)cc2)CC1	-	-	-	-	79	-
COc1ccc(OC)c(CC(=O)N2CCc3cc(OC)c(OC)cc3C2)c1	-	-	-	-	-	-
COC(=O)[C@H](Cc1ccccc1)NC(=O)NCc1cccs1	-	-	-	-	-	-
O=C(Nc1ccc(CN2CCOCC2)cc1)c1ccco1	-	-	-	-	-	76.7
O=C(CSc1ccc(Cl)cc1)Nc1ccc(NC(=O)c2ccco2)cc1	-	-	-	-	-	99.6
COc1ccc(C(C2C(=O)CC(C)(C)CC2=O)C2C(=O)CC(C)(C)CC2=O)cc1	-	-	-	-	-	97
COc1ccc([C@@H]2[C@@H]3C(=O)N(C(C)(C)C)C(=O)[C@@H]3[C@]3(C)C(=O)N(c4cccc(C)c4)C(=O)N23)cc1	-	280	?	-	-	-
O=C(Nc1ccc(O)cc1)C1CCCN1S(=O)(=O)c1ccc(F)cc1 (centres undefined)	-	-	-	-	79	98
O=S(=O)(CCN1CCN(c2ccccn2)CC1)c1ccc(F)cc1	-	-	-	-	-	-
COc1cccc(C(=O)Nc2nc(-c3ccc(S(=O)(=O)N4CCOCC4)cc3)cs2)c1	-	254.8	-	-	-	-
CC1(O)c2ccccc2C(=O)N1CCc1ccccc1F (centres undefined)	-	-	-	-	76	-
Cc1c(F)cccc1NC(=O)CCCCCC1NC(=O)NC1C (centres undefined)	-	-	-	-	-	.
O=C(Nc1cccnc1)c1ccccc1O	-	-	-	-	54	-
O=C(COc1ccccc1)N/N=C/c1ccc([N+](=O)[O-])o1	-	-	-	-	-	-
Brc1cc2c(cc1COc1ccc(-c3nn[nH]n3)cc1)OCO2	-	-	-	-	-	98
COc1ccc(OC)c(Nc2nc(-c3sc(NC(=O)CC(C)C)nc3C)cs2)c1	-	-	-	-	73	-
COc1cc(/C=C2\CCc3c2nc2ccccc2c3C(=O)O)cc(OC)c1OC	-	-	-	-	-	-
O=C(Cn1cnc2ccccc2c1=O)N/N=C/c1ccc(Br)cc1	-	-	-	-	-	-
COc1cc(/C=N/NC(=O)CC(=O)NC2CCCCC2)ccc1O	-	-	-	-	-	99
COc1cc(-c2cc[n+](C)cc2)ccc1O	-	-	-	-	-	99
SMILES	Efflux pump inh	Mot1-301 SUMO	Bfl-1 A1 inh	VLA-4 inh	AHR act	ALR H2O2 inh
COc1cc(N)ccc1C(=O)O	-	-	-	-	-	-
Cc1cccc(OCCCN2C(=O)C(=O)c3cc(C)ccc32)c1	-	-	-	-	-	-
O=C(Cn1cccn1)N1CCCC(Nc2ccc(F)c(F)c2)C1 (centres undefined)	-	-	-	-	-	89
C=C(C)C(=O)Nc1ccc(OC(F)(F)C(F)F)c(NC(=O)C(=C)C)c1	-	-	-	-	-	-
COn1c2c(c3c4no[n+]([O-])c4ccc31)CCCC2	-	-	-	-	-	-
O=C(NCC(=O)N1CCN(C(=O)c2ccccc2)CC1)c1ccc(Cl)cc1Cl	-	-	-	-	-	-
Cc1cc2c(=O)n(C)c(SCC(=O)Nc3cccc(O)c3)nc2s1	-	-	-	-	-	99
O=C(O)COc1ccccc1/C=N/NC(=O)CSc1nnc(SCc2cccc3ccccc23)s1	-	.	-	-	-	97
